These results are taken from PubChem BioAssay.

Experiment [1] addresses Albumin (Bos taurus) (UniProt P02769). The experiment is described as follows: compounds binding labelled BSA control protein – biochemical, small-molecule microarray, Alexa647 label, 635/667 nm fluorescence, artefact control for SMM control protein annotation, profiling panel (AID 1118).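 Note: score merges 667 nm emission intensity and signal-to-noise per printed compound spot.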 The following applies: BSA-A647 binding, fluorescence 635 nm, higher = more signal.
Experiment [2] in a line: probe aXIP binding to arrayed compounds – biochemical, NeuroSMM set, 635/667 nm fluorescence, primary screen (AID 1119).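 Note: probe is the protein aXip251-270 applied at 1 µg/mL to compound-printed slides; binding of probe to printed compounds measured as 667 nm fluorescence plus signal to noise.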 The settings on record: small-molecule microarray, higher = more signal, called active from +8 up or from −8 down.
The nature of experiment [3]: probe aNOTCH3 binding on compound microarray – biochemical, small-molecule microarray, 635/667 nm fluorescence, primary screen (AID 1120).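 Note: probe is a biotin-tagged antibody raised against NOTCH3 rather than NOTCH3 protein; score merges spot fluorescence near 667 nm with spot signal to noise.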 The following applies: higher = more signal.
A short description of experiment [4]: probe aNOTCH2 binding on compound microarray – biochemical, small-molecule microarray, 635/667 nm fluorescence, primary screen (AID 1121).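 Note: score merges feature fluorescence read at 667 nm with its signal to noise.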 The following applies: higher = more signal.
Experiment [5] deals with Carbonic anhydrase 2 (Homo sapiens) (UniProt P00918). The experiment is described as follows: compounds binding carbonic anhydrase 2 – biochemical, small-molecule microarray, Alexa647-labelled CAII, profiling panel (AID 1122). The following applies: CAII-A647 binding fluorescence, higher = more signal.
Experiment [6] in a line: COS7 lysate on small-molecule microarray, probe aHis, 635 nm (AID 1123).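 Note: z-score combines 667nm fluorescence intensity with signal-to-noise per printed compound spot.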 The settings on record: COS7 cell lysate, fluorescence, higher = more signal.
The nature of experiment [7]: probe aLAP1 signal on lysate-treated microarray – cell lysate, small-molecule microarray, COS7 lysate, primary screen (AID 1124).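 Note: lysate comes from COS7 cells expressing LAP1 and is applied at 0.3 µg/mL; score merges spot fluorescence near 667 nm with signal-to-noise over triplicate slides.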 The following applies: probe aLAP1, fluorescence, higher = more signal.
Experiment [8] has as its system Sam68 (KHDRBS1). The experiment is described as follows: compounds binding KHDRBS1 protein – biochemical, small-molecule microarray, 635 nm fluorescence, primary screen (AID 1125).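 Note: score merges 667 nm channel intensity with signal to noise over triplicate slides.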 The following applies: higher = more signal.
The test system of experiment [9] is Chordin-like protein 2 (CHRDL2). The experiment is described as follows: compounds binding chordin-like 2 – biochemical, small-molecule microarray, 635 nm fluorescence, primary screen (AID 1126).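 Note: printed compound slides probed with Chrdl2 protein at 4 µg/mL for 1 h at 4 C; score merges 667 nm emission intensity with signal to noise over three replicate slides.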 The following applies: fluorescence 635 nm, higher = more signal.
In experiment [10] the target is Concanavalin-A (Canavalia ensiformis) (UniProt P02866). The experiment is described as follows: compounds binding concanavalin A lectin – biochemical, small-molecule microarray, Alexa647 label, 635 nm, artefact control for SMM control protein annotation, primary screen (AID 1127).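 Note: z combines 667 nm emission intensity with signal-to-noise across three replicate slides.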 The settings on record: ConA-A647 binding fluorescence, higher = more signal.

The source made the active and inactive calls.

Chain of Albumin (Bos taurus) (P02769 whole entry, looked up): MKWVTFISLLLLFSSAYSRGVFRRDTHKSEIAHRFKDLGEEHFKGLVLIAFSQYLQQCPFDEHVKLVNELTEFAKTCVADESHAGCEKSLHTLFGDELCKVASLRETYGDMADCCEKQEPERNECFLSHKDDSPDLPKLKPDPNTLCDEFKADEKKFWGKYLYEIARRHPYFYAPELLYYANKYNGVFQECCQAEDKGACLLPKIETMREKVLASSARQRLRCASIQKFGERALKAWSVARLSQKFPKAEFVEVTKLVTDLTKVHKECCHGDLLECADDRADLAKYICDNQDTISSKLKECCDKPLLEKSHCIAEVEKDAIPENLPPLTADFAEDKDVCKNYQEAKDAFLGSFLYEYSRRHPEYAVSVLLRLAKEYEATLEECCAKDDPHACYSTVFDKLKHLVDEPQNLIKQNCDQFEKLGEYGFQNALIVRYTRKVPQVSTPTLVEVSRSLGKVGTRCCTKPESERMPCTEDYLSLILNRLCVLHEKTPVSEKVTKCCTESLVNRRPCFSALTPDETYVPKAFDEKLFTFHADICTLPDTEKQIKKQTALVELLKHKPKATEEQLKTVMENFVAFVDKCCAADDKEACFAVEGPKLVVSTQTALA
Chain of Concanavalin-A (Canavalia ensiformis) (P02866 whole entry, looked up): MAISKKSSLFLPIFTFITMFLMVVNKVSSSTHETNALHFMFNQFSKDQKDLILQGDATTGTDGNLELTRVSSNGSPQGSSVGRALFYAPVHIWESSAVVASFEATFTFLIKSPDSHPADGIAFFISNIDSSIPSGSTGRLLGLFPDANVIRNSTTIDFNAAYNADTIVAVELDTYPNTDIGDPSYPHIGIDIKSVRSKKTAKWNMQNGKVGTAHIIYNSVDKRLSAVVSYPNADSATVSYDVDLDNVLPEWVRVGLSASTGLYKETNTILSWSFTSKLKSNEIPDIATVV

`C#C[C@@H]1Oc2ccccc2S(=O)(=O)N2CCC[C@H]12`: the composite z-score in [1] was -0.13; in experiment [3], -0.063; in experiment [4], -0.185; in [5] it was 0.256; in experiment [6] it was -1.2; in [7], -0.34. Moreover, the composite z-score in experiment [8] was -1.29; in experiment [9], 0.424; in experiment [10] it was -0.512. In experiment [2], the composite Z-score was 0.235 (inactive).

With `CCOC(=O)CCN1C(=O)[C@H]2[C@H]3[C@H](O)[C@H](O)CC(=NOCc4ccccc4)[C@@H]3CC[C@H]2C1=O`, the composite z-score in [1] is 0.762; in experiment [3], -0.0996; in [4] it was -0.199; in experiment [5] it was 0.381; in experiment [6], 0.317; in experiment [7], 0.784. The composite z-score in experiment [8] came to 0.37; in experiment [9], 0.116; in experiment [10] it was 0.246. Further, in [2], the composite Z-score is 0.415 (inactive).

With `O=C1[C@H]2[C@H]3[C@H](O)[C@H](O)CC(=NOCc4ccccc4)[C@@H]3CC[C@H]2C(=O)N1C1CCCCC1`, the composite z-score in experiment [1] was 0.0567; in experiment [3], -0.0903; in experiment [4], -0.196; in experiment [5] it was 0.539; in experiment [6], 0.737; in [7] it was -0.785. Besides, the composite z-score in [8] is 0.357; in experiment [9] it was -0.142; in [10] it was -0.0593. Moreover, the composite Z-score in [2] was -0.718 (inactive).

With `O[C@@H](Cc1ccccc1)[C@H]1C2C=CCCC(c3ccccc3)=C2CN1Cc1cccc(Cl)c1` (stereo not given in full), the composite z-score is -0.158 in [1]; -0.027 in experiment [3]; -0.0746 in [4]; 0.371 in [5]; 0.981 in experiment [6]; 0.466 in experiment [7]. In addition, the composite z-score in experiment [8] turned out to be 1.31; in [9], 0.441; in [10], 0.235. The composite Z-score in experiment [2] is 0.257 (inactive).

For `COC(=O)[C@H](C)NC(=O)CCC1CC(OC(=O)NCc2cccc3ccccc23)CC2(CCCC(COC(=O)NCCc3ccc(Cl)cc3)O2)O1` (stereo not given in full), the composite z-score in [1] is 0.147; in experiment [3], -0.176; in experiment [4], -0.0868; in experiment [5] it was 0.535; in experiment [6] it was 0.631; in experiment [7], -0.422. For the same compound, the composite z-score was 1.23 in [8], -0.0578 in experiment [9] and 0.946 in experiment [10]. For the same compound, in experiment [2], the composite Z-score was 0.108 (inactive).

With `C#C[C@@H](CC)O[Si](C#Cc1ccc(Oc2ccccc2)cc1)(C(C)C)C(C)C`, the composite z-score in experiment [1] is -0.109; in experiment [3], 0.122; in experiment [4], -0.11; in experiment [5], 0.535; in experiment [6], 0.476; in experiment [7] it was 0.339. Moreover, the composite z-score stood at 1.3 in experiment [8], 0.234 in [9] and 0.218 in experiment [10]. Moreover, in experiment [2], the composite Z-score is 0.317 (inactive).

Regarding `COC(=O)[C@@]1(Cc2ccccc2)[C@H]2c3cc(C(=O)N4CCCC4)n(Cc4ccccn4)c3C[C@H]2CN1C(=O)c1ccccc1`, the composite z-score stood at 0.939 in experiment [1]; 0.697 in experiment [3]; 0.284 in experiment [4]; 0.834 in [5]; 3.44 in [6]; 0.596 in [7]. For the same compound, the composite z-score in experiment [8] was determined as 1.29; in experiment [9], 0.331; in experiment [10] it was 1.04. The composite Z-score in experiment [2] is 0.193 (inactive).

`COc1ccc(COC(=O)NN=C2C[C@@H](O)[C@@H](O)[C@@H]3[C@@H]4C(=O)N(c5ccc(F)cc5F)C(=O)[C@@H]4CC[C@@H]23)cc1`: the composite z-score in experiment [1] was 0.688; in experiment [3] it was 0.112; in experiment [4], -0.14; in experiment [5] it was -0.416; in experiment [6], -0.413; in experiment [7], -0.2. Further, the results for the composite z-score in experiment [8], in experiment [9] and in experiment [10] were -0.356, -0.0448 and 0.454, respectively. The composite Z-score in experiment [2] is -0.0662 (inactive).

Regarding `COCCCNC(=O)[C@@]1(C)c2ccccc2C(=O)N(Cc2ccc(OC(F)(F)F)cc2)[C@H]1c1ccc(CO)cc1`, the composite z-score was -0.881 in experiment [1]; -0.271 in experiment [3]; -0.0836 in [4]; 0.174 in [5]; 0.125 in experiment [6]; 0.884 in experiment [7]. The composite z-score in experiment [8] is -1.22; in experiment [9], -0.654; in experiment [10], -0.836. For the same compound, the composite Z-score in experiment [2] was -0.17 (inactive).

Turning to `O=C1[C@H]2[C@H]3[C@H](O)[C@H](O)CC(=NOCc4ccccc4)[C@H]3CC[C@H]2C(=O)N1C[C@@H]1CCCO1`, the composite z-score in experiment [1] was 0.5; in experiment [3], 0.132; in experiment [4], -0.12; in experiment [5], 0.432; in experiment [6], 0.469; in experiment [7] it was 0.491. Besides, the values for the composite z-score in experiment [8], in experiment [9] and in experiment [10] were 0.232, 0.312 and 0.652, respectively. For the same compound, in experiment [2], the composite Z-score was 0.324 (inactive).

Consider `O=C(NN=C1C[C@@H](O)[C@@H](O)[C@@H]2[C@@H]3C(=O)N(c4cccc(Oc5ccccc5)c4)C(=O)[C@@H]3CC[C@@H]12)OCc1ccccc1`, for which the composite z-score in experiment [1] was 0.564; in experiment [3] it was 0.0425; in experiment [4] it was -0.0995; in experiment [5], -0.249; in [6], 0.36; in experiment [7], -0.0773. Besides, the composite z-score in [8] turned out to be 0.24; in experiment [9], 0.162; in [10] it was 0.277. In experiment [2], the composite Z-score was 0.187 (inactive).

Regarding `COCCNC(=O)OCC1CCCC2(CC(OC(=O)NCCc3ccc(F)cc3)CC(CCC(=O)N[C@@H](C)C(=O)OC)O2)O1` (stereo not given in full), the composite z-score is 0.456 in experiment [1]; 0.0228 in experiment [3]; -0.144 in experiment [4]; 0.245 in [5]; 0.292 in experiment [6]; -0.0037 in experiment [7]. In addition, the composite z-score was 1.3 in experiment [8], 0.581 in [9] and 0.769 in experiment [10]. Besides, in experiment [2], the composite Z-score is -0.126 (inactive).

As for `O=C1[C@H]2[C@H]3[C@H](O)[C@H](O)CC(=NOCc4ccccc4)[C@H]3CC[C@H]2C(=O)N1c1ccc(F)cc1F`, the composite z-score is 0.155 in experiment [1]; -0.308 in [3]; -0.265 in [4]; 0.784 in experiment [5]; -0.137 in experiment [6]; -0.713 in experiment [7]. For the same compound, the composite z-score in experiment [8] is -0.626; in experiment [9] it was 0.0499; in experiment [10], -0.111. Also, the composite Z-score in experiment [2] was -0.801 (inactive).

On to `C[C@@H]1C=CCC(=O)OC[C@H](C)C(=O)OC[C@H]2O[C@H]1C=C[C@H]2O`, for which the composite z-score in [1] was 0.411; in [3], 0.2; in experiment [4] it was -0.0795; in experiment [5], 0.116; in experiment [6] it was 0.544; in experiment [7], 0.0137. Moreover, the composite z-score in [8] came out at 0.0768; in [9], 0.458; in [10] it was 0.227. Also, the composite Z-score in experiment [2] is -0.18 (inactive).

Regarding `CCOc1ccc(N2C(=O)/C(=C/C=C/c3ccccc3OC)S(=O)(=O)C2c2cccc([N+](=O)[O-])c2)cc1` (stereo not given), the composite z-score is 0.382 in experiment [1]; 0.0762 in experiment [3]; -0.0793 in [4]; -0.138 in [5]; 0.13 in experiment [6]; 0.32 in [7]. The composite z-score is -0.319 in [8], 0.198 in [9] and 0.133 in experiment [10]. In experiment [2], the composite Z-score is -0.327 (inactive).

For the compound `COc1ccc(-c2ccc3c(n2)CCCN3CC(O)CN2CCCc3nc(C)c(C)cc32)cc1` (stereo not given), the composite z-score in experiment [1] is 0.683; in experiment [3], 0.713; in experiment [4], -0.0017; in experiment [5], 0.741; in [6] it was 0.975; in [7], 0.677. For the same compound, the composite z-score in [8] was determined as 1.2; in [9], 1.18; in [10], 1.09. The composite Z-score in experiment [2] was 2.43 (inactive).

Take `COc1cccc([C@H]2Oc3ccc(OC)cc3C(=NOC(C)CN3CCCc4nc(C)c(C)cc43)[C@@H]2O)c1` (stereo not given in full): the composite z-score in experiment [1] is -0.605; in experiment [3] it was 0.119; in experiment [4], -0.0527; in [5], 0.431; in experiment [6], 0.298; in [7], 0.532. The composite z-score is 1.14 in experiment [8], 0.414 in [9] and -1.16 in [10]. Further, the composite Z-score in [2] is 0.904 (inactive).
